# Hits are enriched below; roughly 9% of the tested compounds scored in any of these assays.
# HPGD block = qHTS Assay for Inhibitors of HPGD (15-Hydroxyprostaglandin Dehydrogenase). purified HPGD, NADH fluorescence kinetic, PGE2 substrate. Potency, µM, without a hit: at the top dose activity change, negative = inhibition, hits mostly inhibitors. 4.3% of 150,000 active. AID 894, 2007; active = well fitted inhibition curve with a large enough effect, not every such curve was filed as active; inconclusive = small, poorly fitted or top-dose-only effect, or another doubt; inactive = no such curve, though single readings can be large or run the other way; also: % is scaled to controls: 0 for no effect and ±100 for the full control effect
# Target sequence (P15428 whole entry, looked up): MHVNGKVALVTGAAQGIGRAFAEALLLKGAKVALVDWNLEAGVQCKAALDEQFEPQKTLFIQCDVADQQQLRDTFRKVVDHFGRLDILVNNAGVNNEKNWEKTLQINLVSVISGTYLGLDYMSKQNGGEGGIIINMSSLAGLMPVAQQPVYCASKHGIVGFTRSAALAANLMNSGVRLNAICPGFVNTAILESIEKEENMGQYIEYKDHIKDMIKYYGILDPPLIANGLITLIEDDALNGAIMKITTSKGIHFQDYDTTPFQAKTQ
#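 20 nM HPGD preincubated 15 min at room temperature with compound in 50 mM Tris-HCl pH 8, 0.01% Tween 20. Started with 1 mM NAD+ and 30 uM prostaglandin E2; NADH fluorescence (360/450 nm) read 5 times over 30-s intervals, last minus first.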
# HTT aggregate = qHTS Multiplex Assay to Identify Dual Action Probes in a Cell Model of Huntington: Aggregate Formation (GFP); PC12 HttQ103-GFP aggregates, Acumen cytometry, 40 h; Potency, µM (series often up to 46.1 µM), without a hit: at the highest dose activity change, negative = inhibition, hits mostly inhibitors; 1.1% of 220,000 active; also: % is scaled to controls: 0 for no effect and ±100 for the full control effect; nearly all actives have a fitted effect of over 60% in size
#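 Multiplexed with ATP-based cell death, this channel scores GFP aggregates in PC12 cells expressing inducible HTTex1-Q103-GFP. Induction used 100 nM tebufenozide; compounds were tested in concentration series.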
# Luc counter = Counterscreen for Luciferase (Kinase-Glo TM) Inhibition. Kinase-Glo luciferase, ATP luminescence, 8 min. 0.28% of 200,000 active. Potency, µM (series often up to 38.3 µM), without a hit: top-dose activity change, negative = inhibition, actives largely listed as inhibitors; also: % is scaled to controls: 0 for no effect and ±100 for the full control effect; nearly all actives have a fitted effect of over 60% in size
#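 Substrate mix (final 50 mM imidazole pH 7.2, 50 mM KCl, 7 mM MgCl2, 10 uM ATP, 0.01% Tween 20, 0.05% BSA) plus pin-tool compound, then Kinase-Glo detection mix; 8 min ambient, luminescence read.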
# LMNA splice mod = qHTS Assay for Modulators of Lamin A Splicing; HeLa LMNA splicing GFP/RFP minigene ratio, 48 h; AID 1487, 2009; Potency, µM (series often up to 46.1 µM), without a hit: at the highest dose ratio change, negative = inhibition, hits mostly inhibitors; 0.01% of 200,000 active; active = well fitted inhibition curve with a large enough effect in the signal ratio, with a control signal flat, not every such curve was filed as active; inconclusive = small, poorly fitted or top-dose-only effect, or effect the other way, or a change in a side signal; the % refers to the signal ratio; also: % is scaled to controls: 0 for no effect and ±100 for the full control effect
#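 Read-out is the ratio of GFP to DsRed2 object intensity, acquired by 488 nm laser-scanning cytometry on HeLa lamin A-EGFP minigene reporter cells. Compound incubation 48 hrs at 37 °C in Opti-MEM with 2% FBS; DMSO 0.5% final.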
# ALDH1A1 inh = qHTS Assay for Inhibitors of Aldehyde Dehydrogenase 1 (ALDH1A1); Potency, µM (titrated, usually from 75.3 µM), without a hit: at the top dose activity, negative = inhibition, actives largely listed as inhibitors; 7.3% of 220,000 active; Aldehyde dehydrogenase 1A1 (Homo sapiens), P00352; Purified ALDH1A1, NADH fluorescence, propionaldehyde substrate; active = well fitted inhibition curve with a large enough effect, not every such curve was filed as active; inconclusive = small, poorly fitted or top-dose-only effect, or another doubt; inactive = no such curve, though single readings can be large or run the other way;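 also: plate controls were no enzyme wells and a reference inhibitor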
# HTT cytoprotect = qHTS Multiplex Assay to Identify Dual Action Probes in a Cell Model of Huntington: Cytoprotection (ATP); PC12 HTT-Q103 induced, cytoprotection, ATP luminescence, 40 h; Potency, µM (highest dose often 56.4 µM), inactives show cytoprotection (ATP increase), actives largely listed as activators; 0.14% of 230,000 active; AID 1471, 2008; also: % of control where 0% means no effect; nearly all actives have a fitted effect of over 45% in size
#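 ATP quantification (ATPlite) reports survival of PC12 cells in which tebufenozide, 100 nM final, switches on Htt exon 1 with 103 glutamines linked to GFP; compounds are titrated.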
# The depositor's hits bear a star; u = inconclusive; x = no result given; [ ] = remark or other dose. Unless noted, calls follow the shape of the dose curve; as a rule, active = well fitted curve in the direction sought with a large enough effect; inconclusive = small, poorly fitted or top-dose-only effect, or another doubt; inactive = no such curve, though single readings can be large; an effect the other way counts as inactive or inconclusive. Potency is read from the fitted curve at half-maximal effect.
SMILES,HPGD block,HTT aggregate,Luc counter,LMNA splice mod,ALDH1A1 inh,HTT cytoprotect
Cc1nc2ccc(NC(=O)c3c(-c4ccccc4)noc3C)cc2s1,-6.5%,5.5%,-7.9%,-5.0%,3.7%,-11.1%
Cc1ccc(C)c(S(=O)(=O)N(C(=O)c2ccncc2)c2ccc(OC(=O)c3ccncc3)cc2)c1,x,-18.0%[9.22 µM],0.9%,x,2.3%,-22.1%[10 µM]
O=C(NC1CCCC1)c1ccc(Br)o1,15.8µM*,8.9%,-1.6%,0.4%,-3.4%,-14.1%
Cc1nc(Nc2ccccc2)sc1-c1ccccc1,x,2.3%,x,u,22.4µM*,-35.4%[10 µM]
O=C(CN1CCN(c2ncc(C(F)(F)F)cc2Cl)CC1)NCCNc1ncc(C(F)(F)F)cc1Cl,-16.4%,u,-0.4%,2.4%,u,1.3%
C/C(=C\C(=O)c1cccnc1)Nc1ccc(O)cc1,15.8µM*,-1.7%,-3.1%,18.2%,u,-19.5%
COc1ccc2c(C)c(C(=O)O)oc2c1,-29.2%,-3.7%,-2.1%,15.9%,u,-11.5%
Cc1cc(N2CCN(C(=O)c3ccco3)CC2)c2ccccc2n1,x,-5.0%[9.22 µM],x,x,x,4.8%[10 µM]
C=CCn1c(SCc2nc3ccccc3[nH]2)nnc1-c1ccccn1,-9.7%,-9.0%,-3.6%,8.2%,6.31µM*,-1.1%
O=C1c2ccccc2S(=O)(=O)N1CC1CC(c2ccc(Cl)cc2)=NO1 (stereo not given),17.8µM*,11.2%,-7.4%,u,5.62µM*,x
Cc1ccc(SC[C@H](Cc2ccccc2)N2CCN(C)CCC2=O)cc1,x,-16.8%[9.22 µM],x,x,x,3.6%[10 µM]
NC(=O)C1CCN(C2=C(NS(=O)(=O)c3ccccc3)C(=O)c3ccccc3C2=O)CC1,x,-18.9%[9.22 µM],x,x,x,-5.1%[10 µM]
O=C(CN=C1NS(=O)(=O)c2ccccc21)OCC(=O)c1ccccc1,x,-9.3%[9.22 µM],x,x,x,-5.9%[10 µM]
O=C(CSc1nnnn1C1CCCCC1)NNC(=O)c1ccco1,x,-2.8%[9.22 µM],2.8%,x,4.74µM*,-0.8%[10 µM]
Cc1ncc(CO)c(/C=N/NC(=O)c2ccc(Br)cc2)c1O,u,11.2µM*,-1.7%,u,u,39.7%[10 µM]
CCCCNC(=O)/C(C#N)=C/c1ccc2c(c1)OCCO2,u,1.8%,-1.1%,-9.6%,6.31µM*,u
O=C(c1cccc(F)c1)N1CCC(N2CCOCC2)CC1,-8.4%,-4.5%,19.3%,2.0%,14.1µM*,8.4%
C/C(=N\OC(=O)c1ccc(F)cc1)c1nccs1,-14.8%,1.1%,-26.3%,-0.1%,1.6%,15.0%
COc1ccccc1NC(=O)CN1CCCCC1,-10.7%,-6.7%,2.2%,4.6%,19.0%,5.1%
N#Cc1cn(-c2ccccc2)nc1C(=O)c1ccccc1,-9.8%,-1.9%,-2.5%,-5.1%,-9.1%,-21.7%
CC(C)CCSc1nc(N)c(C#N)cc1C#N,-23.4%,22.4µM*,-2.8%,u,u,-28.0%[10 µM]
CCC(C)NC(=O)c1cc(-c2ccc(OC)cc2)on1 (stereo not given),-14.9%,-4.7%,-5.9%,1.2%,-10.8%,-35.4%
COc1ccc(N=C2NC(=O)/C(=C\c3ccco3)S2)cc1,x,-10.0%,-1.1%,-0.4%[46 µM],u,-27.6%
